Results on 57 compounds are retold here after PubChem BioAssay AID463173 (ICCB-Longwood Screening Facility, Harvard Medical School, 2010).

The campaign covered roughly 52,000 compounds. About 4,300 (8.3%) were called active. No stated cut-off is given here; in the data, active means survival mostly below about 52% (no sharp cut-off); inactive means mostly above about 56%. The sample as a whole holds a higher share of actives than the screen did.

In this experiment the test system is DeltatarO mutant. In words: growth inhibition of S. aureus wild type versus tarO mutant, primary screen, teichoic acid synthesis inhibitors, RN4220, OD600 (AID 463173). The settings on record: OD600, 18 h, stronger effect = lower value, screened at 18.75 µg/mL (by protocol).
Consider `COc1cccc(C(=O)NCC(c2ccc(N(C)C)cc2)N2CCc3ccccc32)c1OC` (configuration not stated), for which the survival was 93% (inactive). Take `CCOC(=O)c1c(NC(=O)c2cc(-c3ccccc3OC)on2)sc(C)c1C`: the survival is 61% (inactive). On to `COc1ccc(NC(=O)Cc2coc3cc(C)cc(C)c23)c(OC)c1`, for which the survival was 60% (inactive). As for `CCOC(=O)CN1N=NC2C(=O)N(c3ccccc3)C(=O)C21` (configuration not stated), the survival was 92% (inactive). As to `CC1CN(C(=O)CCC(=O)NCc2cccs2)c2cc(Cl)ccc2O1` (configuration not stated), the survival was 84% (inactive).

Regarding `CN(C(=O)C1CCCN(c2ncnc3c2nc2n3CCCCC2)C1)c1ccccc1F` (configuration not stated), the survival is 81% (inactive). Consider `COc1ccc2cc(C#N)c(N3CCCN(C(=O)/C=C/C(=O)O)CC3)nc2c1`, for which the survival was 105% (inactive). `COc1ccc(C(=O)N2CC(=O)Nc3ccc(F)cc3C2c2ccc(F)cc2)c(OC)c1` (configuration not stated): the survival is 58% (inactive). For the compound `CC(C)(C)C(=O)NCCc1nc2ccccc2n1CCCCOc1ccc(Cl)cc1`, the survival is 18% (active). With `COc1ccc(/C=C\c2onc(C)c2S(=O)(=O)N2CCC(C(=O)Nc3cccc(C)c3C)CC2)cc1`, the survival is 68% (inactive). In the case of `O=C(O)CSc1c2c(nc3cc(C(=O)Nc4ccc(F)c(Cl)c4)ccc13)CCC2`, the survival is 88% (inactive).

With `COc1ccccc1NC(=O)c1cnn(-c2ccccc2)c1-n1cccc1`, the survival was 93% (inactive). In the case of `Cc1cccc(C)c1NC(=O)Cn1c(=O)n(CCC(=O)NCc2ccc3c(c2)OCO3)c(=O)c2sccc21`, the survival is 90% (inactive). Turning to `Fc1ccc(CNc2ccc(N3CCCC3)cc2)cc1`, the survival is 97% (inactive). With `CCC(=O)N1CCc2cc(Br)cc(S(=O)(=O)N3CCN(c4ccccc4)CC3)c21` the figure was 73% (inactive); with `COC(=O)Cn1c(SCCOc2ccccc2OC)nc2ccccc21`, 51% (inactive). Take `CN1CCN(C(=O)/C(=C/c2cccs2)NC(=O)c2cccs2)CC1`: the survival is 74% (inactive). Turning to `COc1ccc(C(C(=O)NC2CCCC2)N(Cc2ccco2)C(=O)Cn2nc(C(F)(F)F)c3c2CCCC3)cc1` (configuration not stated), the survival was 91% (inactive).

For the compound `Cc1ccc(C)c(N2CCN(S(=O)(=O)c3ccc4[nH]c5c(c4c3)CCCCC5)CC2)c1`, the survival is 80% (inactive).

On to `Cc1ccc(C)c(N2CCN(C(c3ccc(F)cc3)c3nnc(-c4ccccc4)o3)CC2)c1` (configuration not stated), for which the survival was 16% (active). For the compound `COc1ccc(CC(=O)NCCc2csc(-c3cccc(C)c3)n2)cc1`, the survival was 68% (inactive). The result for `COC(=O)c1ccccc1NC(=O)[C@H]1O[C@@H]2OC(C)(C)O[C@@H]2[C@H]2OC(C)(C)O[C@H]21` reads 95% (inactive); that for `Clc1ccc(-c2noc3ncnc(NCCc4ccccc4)c23)cc1`, 78% (inactive). Consider `CCN1CCN(C(=O)c2cnn(-c3cccc(C)c3)c2C2CCN(C(=O)OC(C)(C)C)CC2)CC1`, for which the survival was 89% (inactive). The result for `CCOc1ccc(OCC)c(NC(=O)c2ccc(-c3ccccc3)s2)c1` reads 27% (active); that for `COc1ccc(-c2cc(C)no2)cc1S(=O)(=O)N1CC(C)Oc2ccccc21` (configuration not stated), -5% (active). As for `Cc1ccc2[nH]c(C)cc(=S)c2c1`, the survival was 45% (active). With `Cc1cccc(N2CCN(C(=O)C3CCN(Cc4nc(-c5ccc(Cl)cc5)oc4C)CC3)CC2)c1C`, the survival was 60% (inactive). On to `COc1ccccc1C1CC(=O)N(c2cccc(C(F)(F)F)c2)C2=C1C(=O)OC2` (configuration not stated), for which the survival was 56% (inactive).

As for `CSc1nc2sc3c(c2c(=O)n1-c1ccccc1)CCC(C(C)(C)C)C3` (configuration not stated), the survival was 18% (active). Consider `COc1ccccc1CCNC(=O)Cc1c(C)c2ccc(O)cc2oc1=O`, for which the survival was 57% (inactive).

Turning to `O=C(COCc1cc(-c2ccc3c(c2)OCO3)on1)Nc1cc(Cl)ccc1O`, the survival was 60% (inactive). With `O=C(NCc1ccc(F)cc1)C(=O)Nc1ccc2nc3n(c(=O)c2c1)CCCCC3` the figure was 94% (inactive); with `O=C(Cn1c(SCC(=O)Nc2ccc(F)cc2)nc2ccccc21)NCc1ccc(F)cc1`, 91% (inactive).

For `CCc1ccc(NC(=O)CSC2=Nc3ccccc3C3=NC(CC(=O)NC4CCCCC4)C(=O)N23)cc1` (configuration not stated), the survival was 86% (inactive). With `CCc1ccccc1N1C(=O)N(Cc2ccc(C#N)cc2)c2ccccc2S1(=O)=O` the figure was 120% (inactive); with `O=C(CSc1nccn1Cc1ccccc1)Nc1nc2ccccc2s1`, 117% (inactive). With `COc1ccc(-n2nc3cc(C)c(NC(=O)c4ccc(-c5ccc(Br)cc5)o4)cc3n2)cc1`, the survival was 37% (active).

With `Cc1ccc2c(c1)sc1nc(=O)n(-c3ccc(Cl)cc3)c(=O)n12`, the survival is 59% (inactive). In the case of `O=C(NCC(c1cccnc1)N1CCc2ccccc21)c1ccccc1Br` (configuration not stated), the survival is 56% (inactive). Regarding `Cc1cc2oc(C(=O)Nc3c(C)n(C)n(-c4ccccc4)c3=O)cc(=O)c2cc1C`, the survival is 78% (inactive). With `CCN1CCN(c2cc(C)c3cc(NC(=O)/C=C/c4cccc(Cl)c4)ccc3n2)CC1` the figure was 44% (active). Take `Cc1ccc(-c2nc(S(=O)(=O)c3ccc(C)cc3)c(N3CCN(c4ccccc4)CC3)o2)cc1`: the survival is 97% (inactive). The result for `COC(=O)c1cc(-c2cc(OC)c(OC)c(OC)c2)no1` reads 99% (inactive). `O=C(CNS(=O)(=O)c1ccc(Br)s1)N1CCN(c2ccccc2F)CC1`: the survival is 36% (active). Regarding `CCCS(=O)(=O)N1CCN(Cc2ccc(OC)c(OCC)c2)CC1`, the survival was 97% (inactive). With `O=S(=O)(NCCS(=O)(=O)N1CCN(c2ccccc2)CC1)c1ccc(Br)cc1`, the survival is 91% (inactive). As to `COc1ccc(NC(=O)c2nn(C)c3c2CS(=O)(=O)c2ccccc2-3)cc1Cl`, the survival was 56% (active). For the compound `Cc1ccc(N(Cc2cccs2)C(=O)c2ccc(OC(C)C)cc2)cc1`, the survival was 95% (inactive). As to `CCOc1ccc(-n2nc3ccc(NC(=O)c4ccc(-c5cccc(Cl)c5)o4)cc3n2)cc1`, the survival is 45% (active). In the case of `Cc1ccc(NC(=O)Cn2c(=O)n(-c3ccc(C)cc3)c(=O)c3c2cnn3C)cc1`, the survival was 63% (inactive). For the compound `CCN(CC)c1ccc(NC(=O)c2cnn(-c3ccccc3)c2-n2cccc2)c(C)c1`, the survival was 115% (inactive). In the case of `Oc1c(C(Nc2ccccn2)c2ccccc2F)ccc2cccnc12` (configuration not stated), the survival was 102% (inactive).

For the compound `CCCOc1ccc(C2C(=O)N(C3CCCCC3)CC(=O)N2CCc2ccccc2)cc1OC` (configuration not stated), the survival was 86% (inactive). For the compound `COc1ccc(-n2nc(C(=O)N3CCN(c4cccc(C)c4)C(C)C3)c3c4ccccc4n(C)c3c2=O)cc1` (configuration not stated), the survival is 76% (inactive). The result for `CCOc1ccc(C(=O)Nc2ccc3oc(-c4ccncc4)nc3c2)cc1` reads 74% (inactive).

As to `CCOc1ccc(C(=O)Nc2onc3c2CCCC3)cc1`, the survival is 72% (inactive).
